Assay outcomes from PubChem.
Rows were chosen to be rich in hits. Some 15% of all compounds tested hit in one or more screens of this group.
ELG1 repair inh: qHTS screen for small molecules that inhibit ELG1-dependent DNA repair in human embryonic kidney (HEK293T) cells expressing luciferase-tagged ELG1. HEK293T ELG1-luciferase reporter, luminescence, 16 h; DNA damage induced by 5-fluorouridine. Potency, µM (top dose mostly 46.1 µM), inactives show top-dose activity change, negative = inhibition, actives largely listed as inhibitors. hit rate 2.3% among 330,000; also: nearly all actives have a fitted effect of over 55% in size
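5-Fluorouridine DNA damage + compound/DMSO, 2,000 cells/well, 16 h, 37 °C/5% CO2. ONE-Glo, 30 min RT, luminescence. Readout = decrease in reporter signal.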
VP16 counter: VP16 counterscreen qHTS for inhibitors of ROR gamma transcriptional activity; Drosophila S2 Gal4-VP16 UAS-luciferase, luminescence, 20 h; Potency, µM (series often up to 53.6 µM), without a hit: top-dose activity, negative = inhibition, most hits filed as inhibitors; hit rate 3.5% among 310,000; AID 2546, 2010;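 also: Gal4-VP16 expression switched on by copper sulfate through the metallothionein promoter; nearly all actives have a fitted effect of over 50% in size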
ALOX12 inh: Primary qHTS assay for inhibitors of human arachidonate 12S-lipoxygenase (ALOX12): Round 2; Polyunsaturated fatty acid lipoxygenase ALOX12 (Homo sapiens), P18054; hit rate 1.1% among 580,000; purified 12hLO, xylenol orange hydroperoxide absorbance; Potency, µM (top dose mostly 108 µM), without a hit: at the top dose activity change, negative = inhibition, hits mostly inhibitors
Target sequence (P18054 whole entry, looked up): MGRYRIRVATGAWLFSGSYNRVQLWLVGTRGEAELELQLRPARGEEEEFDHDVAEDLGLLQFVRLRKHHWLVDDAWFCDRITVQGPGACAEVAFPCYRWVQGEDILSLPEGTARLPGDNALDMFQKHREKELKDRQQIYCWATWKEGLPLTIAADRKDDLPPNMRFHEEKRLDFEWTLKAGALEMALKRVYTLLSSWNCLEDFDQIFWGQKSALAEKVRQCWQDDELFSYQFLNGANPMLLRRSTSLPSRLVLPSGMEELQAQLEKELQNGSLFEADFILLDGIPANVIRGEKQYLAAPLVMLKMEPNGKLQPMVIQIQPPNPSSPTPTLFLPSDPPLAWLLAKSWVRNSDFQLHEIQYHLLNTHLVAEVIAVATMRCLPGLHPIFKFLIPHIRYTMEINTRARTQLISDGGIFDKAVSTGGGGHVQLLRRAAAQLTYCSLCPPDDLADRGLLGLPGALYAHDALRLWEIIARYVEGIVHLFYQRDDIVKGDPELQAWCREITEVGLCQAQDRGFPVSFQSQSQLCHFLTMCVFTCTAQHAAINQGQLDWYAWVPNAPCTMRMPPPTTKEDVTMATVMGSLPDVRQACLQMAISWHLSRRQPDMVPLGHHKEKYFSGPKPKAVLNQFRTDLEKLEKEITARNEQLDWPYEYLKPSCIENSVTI
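Purified human 12hLO (150 nM final) in 25 mM Hepes, 0.01% Triton X-100, pH 7.0 was preincubated 15 min at room temperature with compound. Then 40 uM arachidonic acid was added, 30 min. Hydroperoxide was read by Fe-XO absorbance ratio 573/405 nm.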
RORg inh: qHTS for inhibitors of ROR gamma transcriptional activity; Nuclear receptor ROR-gamma (Mus musculus), P51450; Drosophila S2 Gal4-RORgamma UAS-luciferase reporter, 20 h; Potency, µM (series often up to 53.6 µM), inactives show at the top dose activity change, negative = inhibition, most hits filed as inhibitors; hit rate 5.4% among 310,000; AID 2551, 2010; also: nearly all actives have a fitted effect of over 60% in size
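Drosophila Schneider cells stably carrying a metallothionein-driven Gal4 DBD–ROR gamma fusion and a UAS-Photinus luciferase reporter were exposed to compound for 1 hr, then induced with copper sulfate (700 uM final) for 20 hr at ambient temperature before luminescence reading.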
TDP1 cell noCPT: qHTS for Inhibitors of human tyrosyl-DNA phosphodiesterase 1 (TDP1): qHTS in cells in absence of CPT; DT40 Tdp1-/- hTDP1 cells, no CPT, ATP luminescence, 48 h; Potency, µM (highest dose often 46.2 µM), for inactives: at the top dose activity change, negative = growth inhibition, hits mostly inhibitors; hit rate 15% among 420,000; also: nearly all actives have a fitted effect of over 55% in size
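Chicken DT40 Tdp1-/- cells stably complemented with human TDP1 were seeded at 400 cells/well with DMSO in place of 20 nM camptothecin. After compound pinning, cells grew at least 48 hr at 37 °C; viability read by CellTiter-Glo luminescence.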
DT40 TDP1 CPT: qHTS for Inhibitors of human tyrosyl-DNA phosphodiesterase 1 (TDP1): qHTS in cells in presence of CPT; hit rate 12% among 420,000; AID 686979, 2013; Potency, µM (titrated, usually from 46.2 µM), for inactives: at the top dose activity change, negative = growth inhibition, hits mostly inhibitors; chicken DT40 Tdp1-/-;hTDP1 cells + 20 nM CPT, ATP luminescence, 48 h; also: nearly all actives have a fitted effect of over 55% in size
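Chicken DT40 Tdp1-/- cells complemented with human TDP1, 400 cells/well, exposed to compounds plus 20 nM camptothecin for at least 48 h at 37 C; viability read as ATP content by CellTiter-Glo luminescence.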
* marks the source's active call; other numbers are inactive results. Calls follow the shape of the dose curve; as a rule, active = well fitted curve in the direction sought with a large enough effect; inconclusive = small, poorly fitted or top-dose-only effect, or another doubt; inactive = no such curve, though single readings can be large; an effect the other way counts as inactive or inconclusive. % is scaled to controls: 0 for no effect and ±100 for the full control effect; potency is read from the fitted curve at half-maximal effect.

Screening COc1cc2c(cc1OC)C(COc1ccc([N+](=O)[O-])cc1)N(C(C)=O)CC2 (stereo not drawn) returned ELG1 repair inh 8.2µM*, VP16 counter -7%, ALOX12 inh 0%, RORg inh 20%, TDP1 cell noCPT 18µM* and DT40 TDP1 CPT 23µM*.
`CC(=O)c1sc(NC(C)C)c(C#N)c1N` gave ALOX12 inh 18µM*.
Screening COc1ccccc1NC(=O)c1ccc(NC(=O)Cn2nc(C(=O)O)c3ccccc3c2=O)cc1 returned ALOX12 inh -16%.
Screening CNC(=O)C(C)SCc1ccc(Br)cc1 (stereo not drawn) returned ALOX12 inh -6%.
Cc1ccc(NC(=S)NCC(C)N2CCCCC2C)cc1Cl (stereo not drawn) was read as ALOX12 inh -38%.
O=C(CN1CC2CC(C1)[C@H]1CCCC(=O)N1C2)NCCC1=CCCCC1 (stereo partly drawn) was read as ALOX12 inh 34%.
For Cc1cc2nc(CSc3ccc(NC(=O)c4ccccc4C(F)(F)F)cc3)cc(=O)n2o1 the results were ALOX12 inh 24%.
C[C@@H](NC(=O)c1ncn2c1c(=O)[nH]c1cccnc12)c1ccccc1 was read as ALOX12 inh -42%, TDP1 cell noCPT -14% and DT40 TDP1 CPT -2%.
For CN(Cc1cccnc1)c1nc2c(c(=O)[nH]1)CCN(Cc1cc(Cl)ccc1F)CC2 the results were ALOX12 inh 16%.
For CCCCOC(=O)C1CN(c2ccccc2)N=C1C(=O)OCC (stereo not drawn) the results were ELG1 repair inh 3%, VP16 counter 1%, ALOX12 inh -11%, RORg inh -4%, TDP1 cell noCPT 21µM* and DT40 TDP1 CPT 23µM*.
`CC(=O)Nc1ccc(NC(=O)C2CCC(N3C(=O)C4C5C=CC(C6CC56)C4C3=O)CC2)cc1` (stereo not drawn) gave ELG1 repair inh 10%, VP16 counter -7%, ALOX12 inh 7%, RORg inh inconclusive, TDP1 cell noCPT -12% and DT40 TDP1 CPT -9%.
Screening CCOC(=O)c1cccn1C1C(=O)N(Cc2ccc(Cl)nc2)c2c(F)cccc21 (stereo not drawn) returned ALOX12 inh 56µM*.
For O=C(NCCCc1nc2ccccc2n1Cc1ccccc1Cl)C1CCCCC1 the results were ALOX12 inh -30%, TDP1 cell noCPT 18µM* and DT40 TDP1 CPT 23µM*.
Screening CCC(C(=O)N1CCN(c2ccc(OC)cc2)CC1)n1nc(C)n2c(cc3occc32)c1=O (stereo not drawn) returned ALOX12 inh inconclusive, TDP1 cell noCPT 18µM* and DT40 TDP1 CPT 18µM*.
Screening COc1cnc(-c2ccccn2)nc1Oc1ccc(F)cc1F returned ELG1 repair inh 14%, VP16 counter inconclusive, ALOX12 inh 7%, RORg inh 5.6µM*, TDP1 cell noCPT 3.7µM* and DT40 TDP1 CPT 10µM*.
`N#CC1=C(N)OC2=C(CCc3ccccc32)C1c1ccccc1` (stereo not drawn) gave ELG1 repair inh inconclusive, VP16 counter -5%, ALOX12 inh -26%, RORg inh -3%, TDP1 cell noCPT 0.92µM* and DT40 TDP1 CPT 0.82µM*.
O=C(Nc1nc2ccc(F)cc2s1)c1nc(S(=O)(=O)Cc2ccccc2F)ncc1Cl was read as ALOX12 inh -20%, TDP1 cell noCPT 2.6µM* and DT40 TDP1 CPT 3.3µM*.
